Assay results as given in the supplement of paper PMC11417369.
± gives the standard deviation of the averaged measurements. In all, about 25,000 sequences were measured (“ln(normalized median fluorescence intensity)”: median about 8.6, highest 2% from about 10 on). Only a selection was taken, and the highest values are over-represented in it overall.

test system: PfAP2-EXP AP2 domain (GST-tagged); assay: gcPBM binding intensity (ln(normalized median fluorescence intensity)); higher = stronger DNA binding
In short: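 An Agilent 4 × 180k array of primer-extended double-stranded 36-bp intergenic genomic probes, with negative controls, was incubated for 1 h with GST-tagged P. falciparum DNA-binding domains expressed in E. coli. Alexa488 anti-GST antibody detected bound protein, scanned at 488 nm. Binding intensity is the highest Masliner-normalised natural-log median intensity across replicate spots of either probe orientation.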

Sequence | gcPBM binding intensity (ln)
TATAAAAAAAAATGTGGTACATATTTCCATTTTCCA [XGTACX_site4571] | 8.11 ± 0.23
ATTGCGTGATAATAATGTACAAAAAGTAATTTATAT [XGTACX_site8339] | 8.48 ± 0.45
AAAAAAAAAAAACACACACACATATATATATATATA [CACACA_site732] | 10.2 ± 0.38
TATATCTTAATATACACACACACATATATATATATA [CACACA_site4968] | 10 ± 0.35
TTTTTTTTTTTGATGGTGCAATATATTAAATAGAAA | 8.86 ± 0.28
TATACCTATAGACACACACACATAAATAGATATATA [CACACA_site6748] | 8.83 ± 0.51
TAAATTTGTGGGATTTCACACAGGTTTATTTACATT [CACACA_site5455] | 8.13 ± 0.45
GTATAATAAATGATAGCACACATATGTACTTATATA [CACACA_site8188] | 8.57 ± 0.25
TAAATTAATAAACAAGTGCATATATATATATATATA | 10.2 ± 0.38
CCATAAAAAGGATACACACACACACGCACATATATA [CACACA_site6550] | 8.73 ± 0.5
CTTAAAAAAAAAAAATGTACACATAAAAAAAATACA [XGTACX_site6700] | 8.52 ± 0.35
TTTTATTTTTTATTTGCACACAATATGTAAAAAAAT [CACACA_site2927] | 8.71 ± 0.16
TATATATATATATAATGTACATAATAATAATACATC [XGTACX_site5587] | 9.84 ± 0.26
ATATTAAACAAACACACACACATATATATATATATA [CACACA_site3383] | 10.2 ± 0.26
ATATTTATAACTTGGTGTACTTTGAAAAAAAAAAAA [XGTACX_site5194] | 8.38 ± 0.26
TTATATTATATATATGTGCACATTTTTAAACTTGGA | 8.71 ± 0.27
AAATAATTTACTTAATGTACATATATATATATATAT [XGTACX_site8594] | 10.59 ± 0.092

Sequence | gcPBM binding intensity (ln)
TAATAAAATGTACACGCATGCAATAGAATATAAAGT [TGCATGCA_site905] | 10.3 ± 0.79
ATTTCTTCTTTTTTTGTGAAACTGGAATATATATAT [XGTACX_negctrl_site527] | 9.17 ± 0.057
CTGTGTTTTGGTTGTACACACGCTACATTCTATATT [CACACA_site2698] | 9.16 ± 0.28
TTTTTCTTTTTTACAGTGCATAAATATATGTATTGT [GTGCAC_site9399] | 8.61 ± 0.32
AATATTTTACAATACACATGCAAATAATATTCTAAA [TGCATGCA_site618] | 8.63 ± 0.39
TATAAAATTTTTAAAAGTACATATTTTACATAATAC [XGTACX_site2193] | 8.38 ± 0.26
TATATATATATATATGTACACACATATATACCTTTC [CACACA_site8854] | 10.2 ± 0.26
TATGTAACCTGTTTTACACACCCCCACCCCCCTCTT [CACACA_site319] | 10.3 ± 0.17
AATATTTTATTTTGGGTGCAAAAGAATATTATTTCA | 8.34 ± 0.071
GGGGGGGGAGGGTGAATACACACGTAATAATCATAA [CACACA_site1716] | 10.8 ± 0.15
TATATATATATATATACACACATATATATAAATATA [CACACA_site2035] | 10.2 ± 0.26
CACAAATATATACATACACACATATATACACATATA [CACACA_site8024] | 8.47 ± 0.34
ATGCTTCCTTAGGAATGTACACACATATATAATATG [XGTACX_site873] | 8.69 ± 0.35
TTTTTTTTTTGATGTTGTACATATATATTATATATA [XGTACX_site6377] | 8.55 ± 0.41
AATATGTATCCATACACACATACATTTTATTTGCAA [CACACA_site874] | 8.65 ± 0.45
TATAATTATATTTGGAGTACAAATTTTTTTTTTTTT [XGTACX_site7494] | 8.3 ± 0.32
